HCV inh: qHTS Assay for Inhibitors of Hepatitis C Virus (HCV). Huh7.5.1 HCVcc-Cre infection, luciferase reporter, 44 h. Potency, µM (titrated, usually from 41.8 µM), inactives show at the top dose activity change, negative = inhibition, actives largely listed as inhibitors. hit rate 3.4% among 340,000; further: on the % scale 0 is the no-effect control and ±100 the full control effect
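Cells seeded at 1,000/well and cultured 4 h, then compounds added followed by HCVcc-Cre virus (~0.5 moi). After 44 h further culture, luciferase substrate was added, plates held 15 min at room temperature, and luminescence read for 15 sec.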
NS1 function inh: qHTS Assay for Inhibitors of Influenza NS1 Protein Function; Potency, µM (doses to about 46.1 µM), for the others: top-dose activity, positive = more growth; AID 2326, 2010; hit rate 0.4% among 270,000; calls by dose curve; further: actives are rising curves; nearly all actives have a fitted effect of over 50% in size
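A cell-based growth assay was used: compounds that relieve NS1-induced slow growth of budding yeast raise OD600. Assay medium was yeast nitrogen base with ammonium sulphate and -URA supplement, pH 6.0, with 2% galactose.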
Pf growth 48h: Primary qHTS for delayed death inhibitors of the malarial parasite plastid, 48 hour incubation; P. falciparum luciferase growth in erythrocytes, 48 h; Potency, µM (doses to about 28.7 µM), without a hit: top-dose activity change, negative = inhibition, hits mostly inhibitors; hit rate 5.9% among 310,000; further: on the % scale 0 is the no-effect control and ±100 the full control effect
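Growth was read as firefly luciferase luminescence after a 48 h, 37 C, 5% CO2 exposure of compounds to reporter-bearing P. falciparum cultures (0.1% parasitemia, 2% hematocrit final) in Albumax-supplemented RPMI 1640.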
AMA1-RON2 inh: qHTS for Inhibitors of AMA1-RON; Towards Development of Antimalarial Drug Lead: Primary Screen; AID 720542, 2013; AlphaScreen AMA1-biotinylated RON2 peptide binding; hit rate 0.2% among 360,000; Potency, µM (titrated, usually from 58.2 µM), for inactives: at the top dose activity change, negative = inhibition, actives largely listed as inhibitors;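 further: 0% = vehicle wells and -100% = peptide control; nearly all actives have a fitted effect of over 45% in size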
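AMA1 (3D7) with his tag at 25 nM final met compounds first, then biotinylated RON2 peptide at 25 nM; detection used donor plus acceptor beads, 10 µg/mL apiece, read by AlphaScreen after 30 min at room temperature.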
Pf growth 96h: Primary qHTS for delayed death inhibitors of the malarial parasite plastid, 96 hour incubation | P. falciparum luciferase reporter growth, 96 h | hit rate 6.9% among 320,000 | AID 504834, 2011 | Potency, µM (titrated, usually from 28.7 µM), inactives show at the highest dose activity change, negative = inhibition, usual class: inhibitors; further: on the % scale 0 is the no-effect control and ±100 the full control effect
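Two-generation exposure (96 h) targets delayed-death phenotype. Reporter parasites carrying integrated firefly luciferase, in red cells at 2% hematocrit and 0.05% parasitemia final, kept at 37 C, 5% CO2; luminescence loss indicates inhibition.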
SARS PLpro yeast: qHTS of Yeast-based Assay for SARS-CoV PLP | AID 485353, 2010 | S. cerevisiae expressing SARS-CoV PLpro, growth rescue | hit rate 0.19% among 330,000 | Potency, µM (doses to about 32.9 µM), for inactives: at the highest dose activity, positive = growth rescue, usual class: activators; calls by dose curve; further: 0% is about no effect; nearly all actives have a fitted effect of over 55% in size
* marks the source's active call; other numbers are inactive results; i = inactive; ? = inconclusive; . = no result shown; [ ] = another dose, or the depositor's remark. This is a sample that favours compounds with a hit; in the whole collection about 12% have one here. Unless noted, the call rests on the fitted dose curve; in most records, active means well fitted curve in the direction sought with a large enough effect; inconclusive means small, poorly fitted or top-dose-only effect, or another doubt; inactive means no such curve, though single readings can be large; an effect the other way counts as inactive or inconclusive. Potency means the concentration at half of the fitted maximal effect.

SMILES	HCV inh	NS1 function inh	Pf growth 48h	AMA1-RON2 inh	Pf growth 96h	SARS PLpro yeast
O=C(N/N=C/c1ccc(O)cc1)/C(=C/c1ccccc1)CCO	1.4%	-1.6%	13.1µM*	12.1%	?	-8.4%
Cc1ccc(-c2cc(C(=O)Nc3cc(C)ccc3C)[nH]n2)c(O)c1	-4.9%	18.4%	?	86.9%	?	29.9%
O=C(Oc1cccc2c(O)cccc12)c1ccco1	2.7%	.	.	15.7%	.	.
C/C(=N\NC(=O)COc1ccc(C(C)(C)C)cc1)c1ccc(-n2ccnc2)cc1	-27.4%	-15.4%	-78.1%	0.0%[11.6 µM]	10.4µM*	-46.8%
O=C(Cc1ccc(NC(=O)C2CCCN(C(=O)C3CC3)C2)cc1)Nc1cccc(C(=O)N2CCCCC2)c1 (configuration not stated)	-44.9%	.	.	9.1%	.	.
COc1ccccc1CNC(=O)COC(=O)c1cccc(S(=O)(=O)N2CCOCC2)c1	11.2µM*	.	1.7%	-13.9%	10.0%	.
C=CCNc1nc(Cl)nc(NCc2ccco2)n1	-12.5%	-10.5%	?	-19.3%	9.28µM*	-4.7%
Cc1ccc(NC(=O)c2cc(S(=O)(=O)N3CCOCC3)cs2)cc1	?	3.8%	?	-3.0%	33.7%	4.3%
O=C(Nc1ccc(F)cc1)c1cc(S(=O)(=O)Nc2ccc(F)cc2)cs1	-1.7%	27.2%	12.6%	-23.0%	11.7µM*	-2.7%
Cc1ccc2cccc(NC(=O)c3ccc(Br)o3)c2n1	10µM*	-46.5%	-8.0%	-12.3%	-7.9%	9.2%
CCOC(=O)N(C)c1c(CC)nc2c(OCc3ccccc3)cccn12	.	.	.	-2.1%	.	.
COCC(C)OC(=O)c1c(N)n(CC(C)C)c2nc3ccccc3nc12 (configuration not stated)	-9.7%	1.2%	11.7µM*	52.9%	.	5.5%
Cc1cc(C)n(-c2nc(SCCN(C)C)c3c4c(sc3n2)CCCC4)n1	?	-208.6%	?	19.7%	11.7µM*	-11.4%
O=C(CN1CCN(C(=O)c2ccco2)CC1)Nc1cc(C(F)(F)F)ccc1Cl	13.0%	-4.5%	1.65µM*	5.9%	.	12.1%
CCOC(=O)CC(=O)CSc1nc2ccccc2c(=O)n1-c1ccc(C(=O)NCCOC)cc1	-7.7%	10.8%	5.22µM*	39.5%	?	-2.7%
COc1ccc(-c2nnc3n(CCc4ccccc4)c(=O)c4ccccc4n23)c(OC)c1	10.3%	0.7%	13.1µM*	13.8%[11.6 µM]	4.65µM*	-8.7%
CCC1=Nc2cc(C(=O)NCc3ccco3)ccc2Sc2ccc(C)cc21	?	16.6%	1.31µM*	-12.4%	25.3%	-50.7%
Cc1ccc(Cl)cc1N1CCN(Cc2nnnn2C2CCCCC2)CC1	?	-60.6%	?	2.7%	?	-8.4%
Cc1cc(S(=O)(=O)N2CCN(c3ccc(F)cc3)CC2)ccc1-n1cnnn1	-11.9%	-6.9%	-0.6%	-5.2%	-18.1%	-5.3%
O=C(Nc1ccccc1N1CCCCC1)c1ncoc1-c1cccc(F)c1	?	5.7%	?	-3.9%	?	0.1%
CCOC(=O)C(=CNc1ccc(OC)cc1[N+](=O)[O-])C(=O)OCC	?	2.0%	12.5%	-6.4%	-16.7%	0.4%
COC(=O)C1=C(c2ccc(-c3ccccc3)c(F)c2)C[C@@H]2CC[C@H]1N2C(=O)N1CCc2cc(OC)c(OC)cc2C1	?	.	5.86µM*	-25.4%	?	4.2%
CN1Cc2c(N3CCOCC3)nc(SCc3ccccc3)c(C#N)c2CC1(C)C	10µM*	3.3%	0.0%	-8.4%	5.6%	18.0%
Cn1nc(C(=O)Nc2cccc(S(=O)(=O)N3CCCC3)c2)c2ccccc2c1=O	?	.	8.28µM*	-10.2%	9.28µM*	-3.5%
CCNC(=S)N(CCc1c(C)[nH]c2ccc(Cl)cc12)Cc1ccco1	10µM*	.	?	0.0%	?	-12.6%

Source: PubChem
